# IDE exosite FP = exo-site inhibitors of human IDE, primary screen, biochemical, fluorescence anisotropy, probe displacement. Insulin-degrading enzyme (Homo sapiens), P14735. purified IDE, FL-6b probe fluorescence polarization; stronger effect = lower value. z-score at 20 µM. 17,000 tested, 6.3% active;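 active = z-score of -3 or lower, meaning strong loss of probe binding signal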;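 note: His-tagged human IDE residues 42-1019 made in E. coli with 30 nM FL-6b probe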
# * = called active by the depositor. The full list was thinned out, with hits kept by preference.
SMILES,IDE exosite FP
O=C(Cc1ccccc1)N1CCCCN2[C@H](C1)[C@H](c1ccc(C#Cc3ccccc3)cc1)[C@@H]2CO,-4.28*
C/C=C/c1ccc([C@H]2[C@H](CO)N3CCCCN(C(=O)Cc4cccnc4)C[C@@H]23)cc1,-1.09
N#Cc1cccc(-c2ccc([C@H]3[C@H]4CN(C(=O)Cc5ccncc5)CCCCN4[C@H]3CO)cc2)c1,1.33
COc1ccc(C#Cc2ccc([C@H]3[C@@H](CO)N4CCCCN(C(=O)Cc5ccncc5)C[C@@H]34)cc2)cc1,-4.84*
COc1ccc(C#Cc2ccc([C@@H]3[C@@H](CO)N4CCCCN(C(=O)Cc5ccccc5)C[C@@H]34)cc2)cc1,1.46
COc1ccc(-c2ccc([C@@H]3[C@@H](CO)N4CCCCN(C(=O)Cc5ccccc5)C[C@@H]34)cc2)cc1,3.09
N#Cc1ccc(-c2ccc([C@@H]3[C@H]4CN(C(=O)Cc5ccccc5)CCCCN4[C@H]3CO)cc2)cc1,0.536
COc1ccc(C#Cc2ccc([C@H]3[C@H]4CN(C(=O)Cc5ccncc5)CCCCN4[C@H]3CO)cc2)cc1,-3.5*
COc1ccc(-c2ccc([C@@H]3[C@@H](CO)N4CCCCN(C(=O)Cc5ccncc5)C[C@H]34)cc2)cc1,-0.413
O=C(Cc1ccccn1)N1CCCCN2[C@H](CO)[C@@H](c3ccc(-c4ccccc4)cc3)[C@@H]2C1,-2.41
CCC(=O)N1[C@@H]2c3ccc(C4=CCCC4)c(=O)n3C[C@H]1[C@H](CO)[C@H]2C(=O)OC,0.589
CC=Cc1ccc2n(c1=O)C[C@H]1[C@H](CO)[C@@H](C(=O)OC)[C@@H]2N1S(=O)(=O)c1ccccc1C (mixture of isomers),1.09
COc1ccc(C#Cc2ccc([C@H]3[C@H](CO)N4CCCCN(C(=O)Cc5cccnc5)C[C@@H]34)cc2)cc1,-1.44
COC(=O)[C@@H]1[C@@H](CO)[C@@H]2Cn3c(ccc(-c4cccc(F)c4)c3=O)[C@H]1N2Cc1ccncc1,-0.193
COc1ccc(C#Cc2ccc([C@@H]3[C@@H](CO)N4CCCCN(C(=O)Cc5ccncc5)C[C@@H]34)cc2)cc1,0.348
N#Cc1cccc(-c2ccc([C@@H]3[C@@H](CO)N4CCCCN(C(=O)Cc5ccncc5)C[C@H]34)cc2)c1,2.43
N#Cc1cccc(-c2ccc([C@H]3[C@H](CO)N4CCCCN(C(=O)Cc5ccccc5)C[C@@H]34)cc2)c1,3.61
O=C(Cc1ccccn1)N1CCCCN2[C@H](CO)[C@@H](c3ccc(C#Cc4ccccc4)cc3)[C@H]2C1,-0.973
N#Cc1ccc(-c2ccc([C@H]3[C@H](CO)N4CCCCN(C(=O)Cc5ccccc5)C[C@@H]34)cc2)cc1,1.16

# Compound activity (PubChem)
